Among the data in ChEMBL document CHEMBL1157539, “Thousands of chemical starting points for antimalarial lead identification” (Nature, 2010) are Inhibition values, retold here.

Assay type in all cases: functional
Test [1] concerns Plasmodium falciparum. Put plainly: GSK_TCMDC: Inhibition of Plasmodium falciparum 3D7 in whole red blood cells, using parasite LDH activity as an index of growth. Test compounds present at 2uM.
Test [2] concerns Plasmodium falciparum. Description: GSK_TCMDC: Inhibition of Plasmodium falciparum Dd2 in whole red blood cells, using parasite LDH activity as an index of growth. Test compounds present at 2uM.
Test [3] deals with HepG2. Description: GSK_TCMDC: Percent inhibition of human HepG2 cell line. Test compounds present at 10uM.

SMILES strings stand for the structures.

On to `COC(=O)Cn1c2ccccc2c2c(N)c(C(=O)OC)c(C)nc21`, for which the Inhibition in test [1] came out at 93%; in test [2], 1%; in test [3], 0%.

For `O=C(Nc1cccc(CN2CCN(Cc3ccc(O)cc3)CC2)c1)c1ccc(Cl)c(Cl)c1.O=C(O)C(F)(F)F`, the Inhibition is 100% in test [1], 95% in test [2] and 30% in test [3].

On to `CCN(CCCN1CCCCC1)c1cc(C)nc(Nc2ccc(C)c(Br)c2)n1.O=C(O)C(F)(F)F`, for which the Inhibition worked out at 100% in test [1], 98% in test [2] and 42% in test [3].

In the case of `CN(CCc1ccccc1)c1ncc(-c2ccccc2CNCc2ccccc2O)cn1`, the Inhibition turned out to be 99% in test [1], 94% in test [2] and 10% in test [3].

Take `Nc1nc(N)c2c(CCc3ccc4ccccc4c3)cccc2n1`: the figures for the Inhibition in test [1], in test [2] and in test [3] were 100%, 6% and 56%, respectively.

With `O=S(=O)(c1ccccc1OC(F)(F)F)C1CC2CCC(C1)N2S(=O)(=O)c1cccc(C(F)(F)F)c1` (stereo not drawn), the Inhibition in test [1] is recorded as 99%; in test [2], 99%; in test [3] it was 5%.

Turning to `O=C(Nc1ccc(-c2cccc(-c3nc4cc(C(F)(F)F)ccc4[nH]3)c2)cc1)Nc1ccc(Cl)c(Cl)c1`, the Inhibition in test [1] worked out at 98%; in test [2], 23%; in test [3], 42%.

For the molecule `OC(CNc1ccnc(Nc2ccc(Cl)cc2)n1)c1ccccc1C(F)(F)F` (stereo not drawn), the Inhibition is 98% in test [1], 28% in test [2] and 22% in test [3].

With `CC1(CCc2ccccc2)N=C(Nc2ccc(Cl)cc2)N=C(N)C1c1ccc(Cl)c(Cl)c1` (stereo not drawn), the values for the Inhibition in test [1], in test [2] and in test [3] were 100%, 98% and 81%, respectively.

As to `Cc1cc(NC(=O)Nc2ccc3nc(C)oc3c2)c2cc(Cl)ccc2n1`, the Inhibition in test [1] was found to be 100%; in test [2] it was 57%; in test [3], 0%.

Consider `CC(=O)CCc1ccc(OCCN(Cc2ccccc2C(F)(F)F)c2ccc(C#N)c(C(F)(F)F)c2)cc1`, for which the figures for the Inhibition in test [1], in test [2] and in test [3] were 100%, 87% and 14%, respectively.
